Outcome data for 68 molecules are collected here from PubChem BioAssay AID504882 (Broad Institute, 2011).

Structures are written as SMILES. Among all 1,200 compounds or so, about 290 (24%) were called active. About 9% were inconclusive and are not listed. The rule behind the calls is not given here. These entries were drawn from the full list. Where a call stands in place of a potency, no number is given. Potency and affinity values are given separately.

A short description of the assay: cytotoxicity in EBV lymphoblastoid cells, dose response, cytotoxicity control, cell-based, plate reader, cherry-picks, set 2 (AID 504882). The conditions noted are these: EBV lymphoblastoid cells (LCL) viability; series mostly up to 19.5 µM.
As for `O=C(Cn1ccc(C(F)(F)F)n1)Nc1cccc(S(=O)(=O)N2CCCCC2)c1`, the molecule was called inactive. To `O=C1C2CCCN2c2ccc(S(=O)(=O)N3CCOCC3)cc2N1Cc1ccccc1F` (stereo not drawn) belongs “inactive”. To `Cn1c(CC(=O)Nc2ccc(F)cc2)nnc1SCC(=O)Nc1nncs1` belongs “inactive”. To `Cc1ccccc1N(C(=O)c1snc(C(N)=O)c1N)C(C(=O)NC1CCCCC1)c1ccc(O)cc1` (stereo not drawn) belongs “inactive”; to `N#CCN(N=Nc1ccccc1)c1ccccc1`, “inactive”. In the case of `COC(=O)c1ccc(/C=C(/NC(=O)c2ccccc2)C(=O)N2CCOCC2)cc1`, the molecule was classed as inactive.

Take `Cc1cc(/C=C2\Cc3ccccc3C2=O)c(C)n1-c1ccccc1`: the call was inactive. To `Cc1ccc(CCNC(=O)CCc2nc3ccccc3[nH]2)cc1` belongs “inactive”; to `CC(=O)Nc1ccc(OCC(O)CNC(C)C)cc1` (stereo not drawn), “inactive”. Consider `CC1=C(C)C(OCCCl)N(c2cc(O)c(Cl)cc2F)C1=O` (stereo not drawn), for which the molecule was called inactive.

Regarding `O=C(O)c1cccc(NC(=O)c2cn(-c3ccccc3)nc2-c2ccc(F)cc2)c1`, the molecule was classed as inactive. As for `N/C(=N\OC(=O)c1cccc(Br)c1)c1ccccn1`, the call was inactive. With `C/C(=N/NC(=O)c1cc(C2CC2)[nH]n1)c1cccs1`, the outcome was inactive.

For the molecule `Cc1cc(C(=O)CSc2nnc(-c3cccs3)o2)c(C)n1-c1ccccc1`, the result was inactive. As to `CN(Cc1ccc(F)cc1)C(=O)CN1CCN(S(=O)(=O)c2ccc3c(c2)OCCCO3)CC1`, the molecule was classed as inactive.

With `COc1cc(N(C)C)c([N+](=O)[O-])cc1C(=O)N1CCN(Cc2ccccc2)CC1`, the molecule was called inactive. As for `COc1ccc(CCNC(=O)CSc2ccsc2[N+](=O)[O-])cc1OC`, the entry is “inactive”; as for `CCOc1ccc(NC(=O)Cn2cc(C(=O)CC)c3ccccc32)cc1`, “inactive”; as for `O=C(NC(Cc1c[nH]c2ccccc12)C(=O)Nc1ccc(F)c([N+](=O)[O-])c1)c1cccs1` (stereo not drawn), “inactive”. To `COc1ccc(/C=N/Nc2cc(OC)ncn2)cc1` belongs “inactive”; to `Cc1ccc(C)c(S(=O)(=O)N2CCN(CC(=O)N3CCc4ccccc4C3)CC2)c1`, “inactive”. To `Cc1ccc(NC(=S)Nc2cccc(S(=O)(=O)Nc3c(C)n(C)n(-c4ccccc4)c3=O)c2)cc1` belongs “inactive”; to `O=C1N[C@@H](Cc2c[nH]c3ccccc23)COC(=O)[C@H](Cc2ccc(F)cc2)C/C=C\C[C@H]1CC(=O)N(CCO)Cc1ccccc1`, “inactive”.

On to `O=C(Nc1ccc(N2CCOCC2)cc1)c1cnccn1`, for which the molecule was called inactive. To `O=C(Nc1ccc(CN2CCOCC2)cc1)c1cc2ccccn2n1` belongs “inactive”; to `CSc1nc(N)nc(SCC(=O)C23CC4CC(CC(C4)C2)C3)c1C#N`, “inactive”; to `COc1ccc(C2CC(C(F)(F)F)n3ncc(C(=O)NCc4cccnc4)c3N2)cc1OC` (stereo not drawn), “inactive”. As for `O=C(CN1C(=O)c2ccccc2C1=O)NNC1=NS(=O)(=O)c2ccccc21`, the entry is “inactive”; as for `CCOc1cccc(CNc2nnnn2C)c1`, “inactive”.

Turning to `Nc1nc2ccccc2n1C(=O)c1ccccc1`, the call was inactive. As for `COc1ccc(/C=C/c2nc3ccccc3c(=O)o2)cc1`, the call was inactive.

Take `CCCC(=O)NCCCc1nc2ccccc2n1C`: the molecule was classed as inactive. To `CC(C)(C)n1nc(-c2ccc(Cl)cc2)c2c(N)ncnc21` belongs “inactive”; to `O=C(CCNc1cccc(F)c1)c1cc2ccccc2o1`, “inactive”. As for `CCc1cc(=O)oc2c(CNCc3c(F)cccc3Cl)c(O)ccc12`, the entry is “inactive”; as for `Cc1cc(N2CCCC2=O)cc(C)c1S(=O)(=O)Nc1c(C)nn(C)c1C`, “inactive”. To `O=C(C=C1SCCS1)/C=C/c1ccco1` belongs “inactive”; to `CC(C)(C)c1ccc(C(=O)Nc2nnc(SCC(=O)NCC3CCCO3)s2)cc1` (stereo not drawn), “inactive”; to `Cc1cc(NC(=O)CSc2ccnc(=O)[nH]2)no1`, “inactive”. As to `CC(C)Cc1ccc([C@H](C)C(=O)O)cc1`, the outcome was inactive. To `CS(=O)(=O)N(CC(=O)Nc1ccc(F)cc1F)C1CCCCC1` belongs “inactive”; to `O=C1CCC(C(=O)N2CCCCCC2)CN1CCc1ccc(Cl)cc1` (stereo not drawn), “inactive”.

Take `O=C1/C(=C/c2cccnc2)SC(=S)N1Cc1ccco1`: the outcome was inactive. To `S=C1SCN(Cc2ccccc2)CN1Cc1ccco1` belongs “inactive”; to `CC(C)NC(=O)N(C)C[C@H]1Oc2c(NC(=O)Nc3ccc4c(c3)OCO4)cccc2C(=O)N([C@H](C)CO)C[C@@H]1C`, “inactive”; to `O=C1CCCN2N=C(SCC(=O)Nc3ccc(Br)cc3)SC2=N1`, “inactive”. To `COc1ccc(S(=O)(=O)NCCc2csc(-c3cccnc3)n2)cc1` belongs “inactive”. To `CC1Cc2ccccc2N1c1ncnc(N)c1[N+](=O)[O-]` (stereo not drawn) belongs “inactive”; to `CC(=O)Nc1ccc(NC(=O)C(c2ccccc2)c2ccccc2)cc1`, “inactive”. As for `O=C(Cc1ccc(Cl)cc1)NCC(=O)N1CCCCC1`, the molecule was classed as inactive. To `CCOC(=O)c1cn2nc(N3CCCC3)ccc2n1` belongs “inactive”; to `COc1cc(/C=N/NC(=O)c2cc(C34CC5CC(CC(C5)C3)C4)[nH]n2)ccc1O`, “inactive”. In the case of `COc1cc2cc(C(=O)Nc3ccc4c(c3)OCCO4)[nH]c2cc1OC`, the outcome was inactive. As for `O=C(Nc1cc(S(=O)(=O)N2CCOCC2)ccc1Cl)c1ccncc1`, the entry is “inactive”; as for `COC(=O)[C@H](C)[C@H]1C[C@]1(C)[C@H](NC(=O)OCc1ccccc1)c1ccccc1`, “inactive”. Regarding `COc1ccccc1N1CCN(CCCNC(=O)C2CCCN(c3ncnc4c3nc3n4CCCCC3)C2)CC1` (stereo not drawn), the molecule was classed as inactive. To `CCOC(=O)c1sc(NC(=O)CNCc2ccccn2)c(C(=O)OCC)c1C` belongs “inactive”; to `Cc1ccsc1/C=N/NC(=O)c1ccc2c(c1)OCCO2`, “inactive”. To `CC(=O)c1c(C)[nH]c(C(=O)Nc2ccc(C)cn2)c1C` belongs “inactive”; to `Cc1cccn2c(=O)c(C=NCCO)c(NCc3ccco3)nc12`, “inactive”; to `Clc1ccccc1C1=Nn2c(nnc2-c2ccncc2)SC1`, “inactive”. As for `Cc1ccc(C(=O)Nc2cccc(C(F)(F)F)c2)cc1Nc1ncnc2nc[nH]c12`, the entry is “inactive”. `c1cncc(CNc2ncnc3ccc(-c4ccoc4)cc23)c1`: the call was inactive. As for `Cc1sc2ncn(CC(=O)N3CCC(C(N)=O)CC3)c(=O)c2c1S(=O)(=O)N1CCOCC1`, the entry is “inactive”; as for `Cc1ccc(N2CCN(C3=NC(=O)/C(=C\c4cn[nH]c4-c4ccccc4)S3)CC2)cc1`, “inactive”. As for `CC1CCN(C(=O)/C(=C\c2cccs2)NC(=O)c2ccccc2)CC1`, the entry is “inactive”; as for `C=CCN(c1ccc(C(=O)Nc2ccc3c(c2)n(C)c(=O)n3C)cc1)S(C)(=O)=O`, “inactive”. As to `COC(=O)c1cccc(COC(=O)c2ccccc2NC(=O)c2ccco2)c1`, the result was inactive.
